Results filed as inconclusive are left out. Active and inactive are the calls of the source. Calls follow the shape of the dose curve; as a rule, active = well fitted activation curve with a large enough effect; inconclusive = small, poorly fitted or top-dose-only effect; inactive = flat fitted curve, though single readings scatter.

The assay is described as follows: Primary redox qHTS assay for identification of artifact compounds. (AID 1845223). The note with it: Amplex Red/HRP redox cycling with DTT, fluorescence; series mostly up to 53.8 µM. Summed up:
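Redox-cycling detection via DTT (250 uM final) oxidation coupled to Amplex Red (25 uM)/HRP (250 mU/mL) in HBSS. 15 min preincubation plus 30 min after DTT, room temperature. Ex/Em 525/598 nm; 4-parameter Hill fit against DMSO and 10 uM DA3003.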
A general note: In qHTS, concentration-response curves come from the screen itself.
Regarding `C=CC(=O)Nc1cccc(Sc2nc(Nc3ccc(N4CCN(C)CC4)cc3)ncc2Cl)c1`, the molecule was called inactive.
Turning to `Cc1cccc2c1CC[C@H](CN1CCC(c3c(Cl)cccc3Cl)CC1)C[C@@H]2O`, the outcome was inactive.
As to `N#Cc1ccc(Oc2ccc3c(c2)COB3O)cc1`, the outcome was inactive.
With `CCCCn1c(=O)n(Cc2ccccc2F)c(=O)c2[nH]c(Cc3ccc(NC(C)=O)cc3)nc21`, the outcome was inactive.
Turning to `CC(=O)Nc1cccc(-n2c(=O)n(C3CC3)c(=O)c3c(Nc4ccc(I)cc4F)n(C)c(=O)c(C)c32)c1`, the molecule was classed as inactive.
Next, `C[C@@H](NC(=O)c1ncnc(N)c1Cl)c1ncc(C(=O)Nc2cc(C(F)(F)F)c(Cl)cn2)s1`: “inactive”; `Cn1c(=O)c(-c2c(Cl)cccc2Cl)cc2cnc(Nc3cccc(C(=O)O)c3)nc21`: “inactive”; `Cc1nc2c([nH]1)CCN(C(=O)c1ccc(NC(=O)c3ccccc3-c3ccccc3)cc1)c1ccccc1-2`: “inactive”.
Consider `Cc1c(C(=O)Nc2ccc(N3C[C@@H](C)O[C@@H](C)C3)nc2)cccc1-c1ccc(OC(F)(F)F)cc1`, for which the outcome was inactive.
As to `O=C(Nc1cccc(C(F)(F)F)c1)Nc1cc(S(=O)(=O)NC2CC2)ccc1-c1ccsc1`, the molecule was classed as inactive.
For `COC(=O)N1CCN(Cc2cccc(NC(=O)Nc3ccc(C)nc3)c2F)CC1`, the molecule was called inactive.
For `CS(=O)(=O)c1ccc(C2=C(c3ccccc3)C(=O)OC2)cc1`, the outcome was inactive.
With `Nc1ccc(-c2ccc3ncc4ccc(=O)n(-c5cccc(C(F)(F)F)c5)c4c3c2)cn1`, the result was inactive.
In the case of `Cc1ccccc1C(C(=O)NC1CCCCC1)N(C(=O)CNc1ccc(C#N)cc1)c1cccc(F)c1` (centres undefined), the outcome was inactive.

Values taken from PubChem BioAssay (NCATS).
